Bioassay records from PubChem BioAssay.
In the library only some 3.8% were active in any assay of this set; here they are far more common.
HT1080 IDH1KD tx: toxicity to HT-1080 IDH1 knockdown cells (counter line); Potency, µM (titrated, usually from 46.1 µM), without a hit: at the highest dose activity, negative = toxicity, actives largely listed as cytotoxic; AID 686971; HT-1080 IDH1 knockdown viability, ATP luminescence, 48 h; 360,000 compounds, 2% hits;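 also: 0% = DMSO wells and -100% = cell-free medium wells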
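Knockdown cells (IDH1KD HT-1080) received compounds 2 h after plating at 750 cells/well and were kept 48 h at 37 °C in 5% FBS RPMI. A CellTiter-Glo luminescence read gave % activity for curve fitting.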
TGFb inhibitor: inhibitors of TGF-b signaling; Potency, µM (top dose mostly 46.1 µM), without a hit: top-dose activity, negative = inhibition, hits mostly inhibitors; HepG2 CAGA-GFP TGF-b/SMAD3 reporter, GFP fluorescence, 18 h; TGF-beta stimulated, 500 pg/mL final; AID 588855; 410,000 compounds, 1.2% hits; also: % is scaled to controls: 0 for no effect and ±100 for the full control effect; nearly all actives have a fitted effect of over 65% in size
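HEPG2 CAGA-GFP cells (1000/well, DMEM with 1% FBS) were pre-incubated 2 h at 37 degrees C, given compound by pin tool, then stimulated with TGF-beta at 500 pg/mL final for 18 h before per-cell GFP fluorescence imaging.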
ATXN2 expr inh: inhibitors of ATXN2 expression | HEK-293 ATXN2-luciferase reporter, luminescence, 24 h | Potency, µM (top dose mostly 57 µM), inactives show at the highest dose activity change, negative = inhibition, hits mostly inhibitors | 360,000 compounds, 0.72% hits; also: % is scaled to controls: 0 for no effect and ±100 for the full control effect; nearly all actives have a fitted effect of over 55% in size
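ATXN2-luciferase reporter cells (luciferase flanked by upstream and downstream ATXN2 gene portions) were treated 24 h at 37 °C with compounds at up to 57 uM. SteadyGlo luminescence gave expression; GF-AFC fluorescence gave viability.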
HT1080NT lethal: kills 2HG-producing HT-1080-NT fibrosarcoma cells | HT-1080-NT fibrosarcoma viability, CellTiter-Glo ATP luminescence, 48 h | Potency, µM (titrated, usually from 46.1 µM), for the others: top-dose activity, negative = less viability, hits mostly cytotoxic | 360,000 compounds, 1.6% hits | AID 686970;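 also: NT is the 2HG producing partner of a matched IDH1 knockdown line; 0% = DMSO-treated cells and -100% = media-only wells without cells; nearly all actives have a fitted effect of over 55% in size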
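A 48-hour cytotoxicity screen used HT-1080-NT cells plated 2 hours before compound delivery. ATP-based CellTiter-Glo luminescence measured viability, normalized to DMSO and no-cell controls.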
S2 tox: reduces viability in counter-screen for ATXN expression inhibitors; S2 cells (HEK-293 line with an ATXN2-luciferase reporter) viability, CellTiter-Fluor protease fluorescence, 24 h; Potency, µM (titrated, usually from 56.7 µM), most hits filed as cytotoxic; 400,000 compounds, 0.49% hits; also: nearly all actives have a fitted effect of over 40% in size
HepG2 tox-1: counter-screen for TGF-b inhibitors: cytotoxicity in HepG2 cells | HepG2 CAGA-GFP viability, ATP luminescence, 18 h | Potency, µM (series often up to 46.1 µM), without a hit: at the top dose activity change, negative = cytotoxicity, most hits filed as cytotoxic | 410,000 compounds, 0.76% hits
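CellTiter-Glo luminescence gave cytotoxicity after 18 hours at 37 degrees C. The cells were HepG2 CAGA-GFP in 1% FBS DMEM, stimulated with 500 pg/mL TGF-beta after compound addition. %Activity was normalised to no-cell wells (complete cell-killing) and DMSO (no toxicity), and curves were fitted and classified.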
TGFb confirm: TGF-b pathway inhibition, cherry-pick retest; shares compounds with TGFb inhibitor; HepG2 CAGA-GFP TGF-b reporter, GFP fluorescence, 18 h; cells stimulated with TGF-beta, 500 pg/mL; Potency, µM (top dose mostly 46.1 µM), for the others: top-dose activity, negative = inhibition, hits mostly inhibitors; 1,600 compounds, 63% hits; AID 720534; also: % is scaled to controls: 0 for no effect and ±100 for the full control effect; nearly all actives have a fitted effect of over 65% in size
HepG2 tox-2: toxic to HepG2 cells in TGF-b counterscreen; shares compounds with TGFb inhibitor; HepG2 CAGA-GFP viability, ATP luminescence, 18 h; cells stimulated with TGF-beta, 500 pg/mL; Potency, µM (highest dose often 46.1 µM), without a hit: at the top dose activity, negative = cytotoxicity, actives largely listed as inhibitors; 1,600 compounds, 27% hits; also: % is scaled to controls: 0 for no effect and ±100 for the full control effect; nearly all actives have a fitted effect of over 70% in size
CCL64 TGFb inh: orthogonal confirmation of TGF-b inhibitors in CCL64 cells | shares compounds with TGFb inhibitor | CCL64 CAGA-GFP reporter, TGF-b stimulated, GFP fluorescence, 18 h | Potency, µM (top dose mostly 46.1 µM), inactives show at the highest dose activity, negative = inhibition, hits mostly inhibitors | 1,600 compounds, 41% hits | AID 720536; also: nearly all actives have a fitted effect of over 65% in size
TGFb COP inh: validation of TGF-b inhibitors in HepG2 COP promoter reporter | shares compounds with TGFb inhibitor | HepG2 COP-GFP TGF-b reporter, GFP fluorescence, 18 h; cells stimulated by added recombinant TGF-beta | Potency, µM (doses to about 46.1 µM), inactives show at the top dose activity, negative = inhibition, hits mostly inhibitors | 1,600 compounds, 3% hits; also: nearly all actives have a fitted effect of over 70% in size
* hit, by the source's call; i = inactive; ? = inconclusive; · = not tested or not shown; [ ] = remark or other dose. Calls follow the shape of the dose curve; as a rule, active = well fitted curve in the direction sought with a large enough effect; inconclusive = small, poorly fitted or top-dose-only effect, or another doubt; inactive = no such curve, though single readings can be large; an effect the other way counts as inactive or inconclusive. Potency is read from the fitted curve at half-maximal effect.

SMILES	HT1080 IDH1KD tx	TGFb inhibitor	ATXN2 expr inh	HT1080NT lethal	S2 tox	HepG2 tox-1	TGFb confirm	HepG2 tox-2	CCL64 TGFb inh	TGFb COP inh
O=C(c1ccc(Cl)c([N+](=O)[O-])c1)N1CCN(S(=O)(=O)c2ccc(Cl)cc2)CC1	-17.0%	10µM*	-5.9%	-0.1%[9.24 µM]	i	-15.2%	13µM*	-17.2%	?	-5.0%
COc1ccc(N2CCc3c(C)nc4c(OC)cccc4c32)cc1	3.26µM*	11.2µM*	-19.1%[11.3 µM]	3.66µM*	?	-12.7%	14.6µM*	?	25.9µM*	16.5%
CCCCn1nnnc1C(c1ccccc1OC(F)(F)F)N1CCN(C/C=C/c2ccccc2)CC1 (stereo not given)	?	12.6µM*	-25.2%	?	?	-16.3%	18.4µM*	-19.3%	?	20.6%
CCOC(=O)N/N=C/c1cn(Cc2ccc(Cl)cc2)c2ccccc12	-22.0%	12.6µM*	4.4%	-19.7%	i	-42.0%	4.11µM*	2.59µM*	5.1%	41.5%
COC(=O)c1ccc(C)c(NS(=O)(=O)c2ccc(OC)cc2)c1	?	?	0.0%	?	?	-2.8%	?	-0.8%	?	-6.7%
COc1cccc(NC(=O)Nc2nc(SC(C)(C)C)ns2)c1	?	6.31µM*	?	?	?	-103.9%	10.3µM*	?	8.2µM*	41.4%
Cc1noc2ncnc(Oc3cc(Cl)ccc3Cl)c12	9.0%	?	-6.5%[11.3 µM]	?	?	-27.1%	18.4µM*	?	?	16.7%
CCc1ccc(Sc2cc(C(=O)O)c3ccccc3n2)cc1	·	-18.1%	·	·	·	-4.1%	·	·	·	·
Cc1cccc(NC(=O)c2sc3nc(N4CCOCC4)c4c(c3c2N)CC(C)(C)OC4)c1	·	14.5%	0.9%	·	?	-16.6%	·	·	·	·
CCC(C)(C)n1nnnc1C(c1cc2cc(OC)ccc2[nH]c1=O)N1CCc2ccccc21 (stereo not given)	-13.5%	-17.8%	12.9%	0.7%	i	3.4%	·	·	·	·
Cc1ccc(Cl)cc1NC(=O)c1cc2ccccc2cc1O	?	3.55µM*	·	4.11µM*	i	-76.0%	2.59µM*	7.31µM*	4.11µM*	77.6%
CCCCc1ccc2nc(NC(=O)OC)[nH]c2c1	·	·	21.1%	·	?	·	·	·	·	·
COCc1ccc(CN2CCOc3c(cc(-c4ccc(SC)cc4)cc3OC)C2)o1	·	·	·	·	i	·	·	·	·	·
COc1ccccc1NC(=S)N=Nc1c(O)[nH]c2ccc(Br)cc12	-21.1%	?	·	7.7%	?	11.4%	?	?	3.26µM*	-2.6%
Cc1ccc(OCC(=O)Nc2cccc(C(=O)OCc3cc(=O)n4nc(C)sc4n3)c2)cc1	·	18.7%	·	·	·	2.1%	·	·	·	·
CC(=O)Nc1ccc(SC[C@H](Cc2ccccc2)N2CC[C@@H](C(C)(C)C)CCC2=O)cc1	16.4µM*	10µM*	?	?	31.6µM*	-10.4%	25.9µM*	?	?	59.6%
O=C1N(c2ccccc2)C[C@@H]2C[C@@H](c3cc4ccccc4o3)N3CCC[C@@]123	0.581µM*	0.126µM*	0.299µM*	?	?	2.4%	0.058µM*	?	0.581µM*	17.9%
CCc1ccc(NC(=O)CSc2ncc(S(=O)(=O)c3cc(C)ccc3C)c(=O)[nH]2)cc1	·	-10.3%	7.8%	·	i	-28.3%	·	·	·	·
CCN(C(=O)COC(=O)c1ccccc1Nc1ccccc1)c1c(N)n(Cc2ccccc2)c(=O)[nH]c1=O	-22.7%	17.8µM*	·	-28.7%	?	-8.6%	20.6µM*	-24.4%	?	8.1%
Fc1ccc(-n2cc(-c3ccccc3)c3c(NC4CCCCC4)ncnc32)cc1	·	-0.4%	·	·	·	-10.3%	·	·	·	·
COc1cccc(NC(=O)C(NCCC(C)C)c2ccccc2)c1 (stereo not given)	-8.8%	12.6µM*	-7.0%	-1.7%	i	-30.8%	?	-5.2%	-27.9%	-6.3%
Cc1ccc(S(=O)(=O)N2CC=C(c3ccc(F)cc3)CC2)cc1	-2.1%	3.16µM*	-8.4%	-1.2%	?	4.9%	?	-14.2%	0.5%	-13.5%
Cc1cnc(NS(=O)(=O)c2ccc(N)cc2)nc1	·	·	-2.8%	·	i	·	·	·	·	·
Cc1ccccc1CCNC(=O)c1ccc(Cl)c(S(=O)(=O)N2CC(C)OC(C)C2)c1 (stereo not given)	-21.6%	10µM*	-35.1%	1.6%	?	4.0%	16.4µM*	?	?	3.3%
CN1CCc2c(sc(NC(=O)c3ccc([N+](=O)[O-])o3)c2C(N)=O)C1	0.581µM*	1.78µM*	?	6.51µM*	?	-94.5%	0.581µM*	2.31µM*	?	-80.4%
O=C1c2ccccc2C(=O)N1c1cccc(O)c1	·	32.0%	·	·	·	1.9%	·	·	·	·
O=C(Nc1ccc(F)c(Cl)c1)C1Cc2c(-c3ccc(Cl)cc3)ccnc2O1 (stereo not given)	?	15.8µM*	?	?	?	-19.1%	10.3µM*	?	18.4µM*	81.5%
COc1ccc(N(CC(C)C)S(=O)(=O)c2nnc(NC(=O)c3cccs3)s2)cc1	·	0.0%	·	·	·	-0.6%	·	·	·	·
COc1cc(-c2cc3nc(NCCc4ccncc4)ccn3n2)cc(OC)c1OC	-21.5%	34.4%	16.9%	-1.6%	i	-4.0%	·	·	·	·
